# Results: PubChem BioAssay AID1832 (Broad Institute, 2009)
# Out of some 300,000 compounds screened, about 1,100 (0.37%) were called active.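 How the source made its calls: active means inhibition past about -25% in most replicates, and total fluorescence under double the plate's negative control median (limit read from the data); inconclusive means replicates evenly split on the limit, or fluorescence at least double controls; inactive means too little inhibition in most replicates.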 The sample as a whole holds a higher share of actives than the screen did.
# Biological target: Zinc finger protein mex-5 (Caenorhabditis elegans) (UniProt Q9XUB2)
# Sequence (Q9XUB2 whole entry, looked up): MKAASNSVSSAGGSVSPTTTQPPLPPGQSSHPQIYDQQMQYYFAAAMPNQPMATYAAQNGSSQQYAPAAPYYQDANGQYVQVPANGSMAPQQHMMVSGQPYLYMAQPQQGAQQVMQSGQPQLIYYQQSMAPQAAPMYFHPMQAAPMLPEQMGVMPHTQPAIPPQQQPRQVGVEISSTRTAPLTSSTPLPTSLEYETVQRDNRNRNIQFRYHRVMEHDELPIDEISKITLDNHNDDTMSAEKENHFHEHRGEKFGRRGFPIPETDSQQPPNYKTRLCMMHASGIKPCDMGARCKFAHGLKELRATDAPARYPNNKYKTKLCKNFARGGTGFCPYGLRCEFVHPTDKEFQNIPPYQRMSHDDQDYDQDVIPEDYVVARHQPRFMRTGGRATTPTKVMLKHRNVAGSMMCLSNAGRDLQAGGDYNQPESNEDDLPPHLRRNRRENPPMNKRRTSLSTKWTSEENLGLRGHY
# Experiment: MEX-5 zinc finger RNA-binding disruptors – biochemical, C. elegans, fluorescence polarization, MLPCN library, primary screen (AID 1832);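 further: 0% = DMSO and -100% = 5 µM competing unlabeled TCR2 RNA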
# Conditions: MEX-5/FITC-TCR2 RNA binding, at 10 µM, hits give low values
row,Compound,activity score (negative = inhibition of binding)
1,Cc1nn(CC(=O)N2CCCCC2)c(=O)c2nn(-c3ccccc3)c(C)c12,-3.02% (inactive)
2,Cc1nn(C(C)C(=O)NCCC2=CCCCC2)c(=O)c2nn(-c3ccccc3)c(C)c12 (centres undefined),-2.35% (inactive)
3,Cn1c(Nc2ccccc2)cc(=O)n(C)c1=O,-3.14% (inactive)
4,CC1=C(C(N)=O)C(c2ccc(F)cc2)n2nc(CCCO)nc2N1 (centres undefined),-1.99% (inactive)
5,COc1ccc(/C=C/C(=O)c2ccc(NS(=O)(=O)c3ccc(C)cc3)cc2)cc1O,-0.65% (inactive)
6,COc1ccc(Cn2c(-c3ccc(Cl)cc3)c[n+]3ccccc23)cc1,2.75% (inactive)
7,O=C(Nc1c2c(nn1-c1cccc(Cl)c1)CS(=O)(=O)C2)c1cccs1,-4.55% (inactive)
8,CC1(C)Cc2nc3sc4c(SCC(=O)NC(c5ccccc5)c5ccccc5)ncnc4c3cc2CO1,-0.0678% (inactive)
9,CCOC(=O)C(Cc1ccccc1)NC(=O)CCC(=O)c1ccc(OC)cc1 (centres undefined),-0.523% (inactive)
10,Cc1nonc1C1CCCN1Cc1nc(-c2ccc(F)cc2F)oc1C (centres undefined),-2.15% (inactive)
11,COc1c(O)cc2oc(-c3ccc(O)c(O)c3)cc(=O)c2c1O,-34.4% (active)
12,COc1ccc(C(=O)c2c(C)c(CCC#N)n3ccccc23)c(OC)c1,-2.13% (inactive)
13,O=C(C1=C(O)C(=O)N(Cc2ccccc2)C1c1ccco1)c1ccco1 (centres undefined),0.4% (inactive)
14,COc1ncnc2c1N=C1CC(C)(C)CC(N)=C1S2,-36.1% (active)
15,C=CCn1cc(Cl)cc(C(=O)Nc2ccccc2)c1=O,-0.689% (inactive)
16,O=C(COC(=O)c1ccc(F)cc1F)Nc1ncccn1,-8.66% (inactive)
17,Cc1[nH]c2ccccc2c1/C=N\NC(=O)Cn1nnc(-c2ccccc2)n1,0.39% (inactive)
18,Cc1cc2oc3ccc(NCCC4CCCN4C)cc3c(=O)c2cc1C (centres undefined),-10.1% (inactive)
19,Cc1cc(NC(=O)CCC(=O)N(Cc2ccccc2)C(C(=O)NC2CCCC2)c2ccc(C)o2)no1 (centres undefined),-2.13% (inactive)
20,COc1ccc(CCNS(=O)(=O)c2cc3c(cc2C)NC(=O)CO3)cc1OC,0.926% (inactive)
21,O=C(Nc1ccc(F)cc1)C(=O)c1cn(CC(=O)N2CCOCC2)c2ccccc12,-1.93% (inactive)
22,COc1cc(/C=C2/C(=O)ON=C2C)ccc1OCc1ccccc1F,-63.3% (active)
23,CCN(CC(=O)Nc1ccc2c(c1)OCCO2)Cc1cc(=O)oc2cc(C)c(C)cc12,-1.63% (inactive)

row,Compound,activity score (negative = inhibition of binding)
1,CC(C)(C)N(Cc1ccccc1)C(=O)c1ccncc1,0.0862% (inactive)
2,COc1cccc(NC(=O)CSc2nnc(-c3cccnc3)o2)c1,-0.46% (inactive)
3,CCCCN(C(=O)c1ccc(OC(F)(F)F)cc1)c1c(N)n(CCC)c(=O)[nH]c1=O,1.98% (inactive)
4,CC(OC(=O)c1ccc2noc(-c3ccccc3)c2c1)C(N)=O (centres undefined),-5.27% (inactive)
5,N#CC1=C(N)C(C#N)(C#N)[C@H](c2ccsc2)[C@H]2COCC=C12,-30.3% (active)
6,Oc1ccc(-c2onc3ccc(Cl)cc23)cc1,-1.78% (inactive)
7,Cn1ccc(=Nc2ccc(NC(=O)c3ccc(N=c4ccn(C)c5ccc([N+](=O)[O-])cc45)cc3)cc2)cc1,-46.8% (active)
8,Oc1[nH]c2ccc(Br)cc2c1N=Nc1nn[nH]n1,-74.2% (active)
9,COc1ccc(/C=C2/C(=O)N(c3ccccc3)N=C2C)c(OC)c1,1.89% (inactive)
10,COCCn1c(N)c(N(Cc2ccccc2)C(=O)C2CCCCC2)c(=O)[nH]c1=O,1.74% (inactive)
11,COc1ccc(Nc2nc(-c3cccnc3)nc3ccccc23)cn1,-55.5% (active)
12,CN(C)Cc1c(O)ccc2occ(C(O)c3ccccc3)c12 (centres undefined),1.82% (inactive)
13,CCN(CC)CCOc1ccc2c(c1)C(=NNC(=O)c1ccccn1)c1cc(OCCN(CC)CC)ccc1-2,-21.9% (inactive)
14,COC(=O)c1ccc(COc2ccc(/C=C/C(=O)c3ccc(OC)c(CSCC(=O)O)c3)cc2OC)cc1,-5.72% (inactive)
15,Cc1ccc(C)n1C(Cc1ccccc1)C(=O)O (centres undefined),-27.1% (active)
16,O=C(Nc1cc2c3c(c1)C1CCCC1CN3CC1CCCC21)c1ccc([N+](=O)[O-])cc1 (centres undefined),0.805% (inactive)
17,Cc1cc(C(=O)Nc2c(C)n(C)n(-c3ccccc3)c2=O)cs1,2.16% (inactive)
18,NS(=O)(=O)c1ccc(N=Nc2c(O)[nH]c3ccc(Br)cc23)cc1,-2.29% (inactive)
19,CCOc1ncccc1C(=O)NCCc1ccc(OC)cc1,-0.435% (inactive)
20,O=C(CCCN1C(=O)/C(=C\c2ccco2)SC1=S)Nc1cccc2ccccc12,-4.74% (inactive)
21,CCC1=C(C(=O)OC)C(c2cc(OC)ccc2OC)C(C#N)=C(N)O1 (centres undefined),-1.18% (inactive)
22,CCSCc1nc(N)nc(NCCc2ccccc2)n1,-1.2% (inactive)
23,CN(C)/C=C1/Nc2ccccc2C1=O,-9.39% (inactive)

row,Compound,activity score (negative = inhibition of binding)
1,Cc1cccc(N=Nc2c(C)[nH]n(-c3ccccc3)c2=O)c1,-1.5% (inactive)
2,CCCn1nc(C(=O)NNC(=O)CSCC(=O)Nc2cc(C)on2)c2ccccc2c1=O,-9.23% (inactive)
3,CC(=O)Nc1ccc(Nc2nc3c(S(=O)(=O)c4ccc(C)c(C)c4)nnn3c3ccccc23)cc1,-3.46% (inactive)
4,O=C1Nc2ccccc2/C1=C/c1ccnc2ccccc12,-0.239% (inactive)
5,COc1cccc(OCC(=O)NNC(=O)c2cnccn2)c1,-22.4% (inactive)
6,Cc1ccc(NC(=O)CSc2sc3c(O)cc(=O)[nH]c3c2C#N)cc1C,-1.19% (inactive)
7,CCCN1CC=C2C(C#N)=C(N)C(C#N)(C#N)C(c3cc(OC)ccc3OC)C2C1 (centres undefined),-27.2% (active)
8,COc1ccc(NC(=O)CCn2ccnc2)c(OC)c1,-0.322% (inactive)
9,COc1ccc(C(=O)/C=C/c2cccnc2)c(OC)c1,0.878% (inactive)
10,Cc1cccc(NC(=O)COC(=O)CCc2ccccc2)c1C,0.968% (inactive)
11,Cc1ccc(/C=C/C(=O)Nc2ccc([N+](=O)[O-])c(NC(=O)/C=C/c3ccc(C)o3)c2)o1,1.59% (inactive)
12,Cc1ccc2c(c1)C(c1ccccc1)N(C(=O)c1ccc(F)cc1)CC(=O)N2 (centres undefined),-0.463% (inactive)
13,NS(=O)(=O)c1ccc(NC(=O)/C=C/c2ccccc2Cl)cc1,-0.539% (inactive)
14,COc1ccc2c(C)c(CCC(=O)NC3CC3)c(=O)oc2c1C,-3.04% (inactive)
15,CC(C)Cc1nnc(NC(=O)CCc2ccccc2)s1,-0.0404% (inactive)
16,COC(=O)CSc1nnc(NC(=O)CCc2ccccc2)s1,0.825% (inactive)
17,S=c1[nH]nc2c3c4c(sc3ncn12)CCCC4,0.932% (inactive)
18,O=S(=O)(c1ccccc1)N1CCC(c2ccccc2)CC1,-0.204% (inactive)
19,C=CCN1C=C2C(=O)C(C)(OC(=O)CCc3ccccc3)C(=O)C=C2C=C1c1ccc(C#N)cc1 (centres undefined),-5.84% (inactive)
20,Cc1ccc(C2NC(=S)NC3=C2N2CCC3CC2)cc1 (centres undefined),0.478% (inactive)
21,Cc1c(NC(=O)c2coc(=O)c(Br)c2)c(=O)n(-c2ccccc2)n1C,-44.8% (active)
22,O=C(COC(=O)CCOc1ccccc1)Nc1cc(S(=O)(=O)N2CCCCC2)ccc1Cl,-0.682% (inactive)
23,COC(=O)c1ccc(NC(=O)c2cc3c(CO)cnc(C)c3oc2=Nc2cccc(C(N)=O)c2)cc1,-0.18% (inactive)

row,Compound,activity score (negative = inhibition of binding)
1,COc1ccc(C(=O)/C=C/c2ccc(-c3ccccc3)cc2)cc1CSCC(=O)O,-31.8% (active)
2,CCN1CC=C2C(C#N)=C(N)C(C#N)(C#N)[C@H](c3ccoc3)[C@H]2C1,-84.8% (active)
3,C/[N+]([O-])=C\c1ccc([N+](=O)[O-])o1,-3.97% (inactive)
4,Cc1ccnc(NC(=O)c2ccc(Cl)c([N+](=O)[O-])c2)c1,-0.216% (inactive)
5,Cc1cc(C)c(/C=C2\C(=O)Nc3ccccc32)[nH]1,-49.3% (active)
6,CN1c2ccc(C=O)c3c(C=O)ccc(c23)N(C)C1(C)C,-35.3% (active)
7,COC(C(=O)NCc1ccccc1C)c1ccccc1 (centres undefined),-0.406% (inactive)
8,O=C(CN1C(=O)c2cccnc2Oc2ccc(Cl)cc21)Nc1ccc(F)cc1,-1.82% (inactive)
9,CCOC(=O)NC(=O)C(=CNc1cccc(OC)c1)C(=O)NC(=O)OCC,-0.689% (inactive)
10,CCc1ccc(CNC(=O)C2CCN(c3nnc(C)c4c(C)n(-c5ccc(C)cc5)nc34)CC2)cc1,-2.92% (inactive)
11,COc1ccc(OC)c(-n2cc3c(=O)n(C)c(=O)n(C)c3c2)c1,-2.26% (inactive)
12,CN1C(=O)/C(=C\c2ccc(-c3ccccc3)o2)SC1=S,-2.67% (inactive)
13,O=C(CNC(=O)Cc1ccccc1)N=Nc1c(O)[nH]c2ccc(Br)cc12,0.589% (inactive)
14,CC(C)C[C@H](NC(=O)N1CC(=O)Nc2ccccc21)C(=O)N[C@H](Cc1ccccc1)C(=O)O,2.99% (inactive)
15,NC(=O)c1oc2ccccc2c1NC(=O)Cc1ccccc1,-2.66% (inactive)
16,CC1CC(C)CN(c2ccc(S(=O)(=O)N3CCOCC3)cc2)C1 (centres undefined),-0.658% (inactive)
17,O=C(N/N=C\c1ccc(-c2ccc(Cl)c(Cl)c2)o1)C(=O)N1CCCC1,-55.2% (active)
18,O=C(COc1ccc(Cl)cc1Cl)N/N=C/c1ccccn1,4.25% (inactive)
19,Nc1nnn(CC(=O)N/N=C/c2ccccc2)n1,-0.796% (inactive)
20,CCn1c(=N)c(S(=O)(=O)c2ccc(F)cc2)cc2c(=O)n3ccccc3nc21,-29.2% (active)
